Results with a measured potency or affinity are listed apart.
How the values were obtained:
Staphylococcus aureus = conditions: Concentration 32 ug.mL-1;; ASSAY_TEST Inhibition of Bacterial Growth; detection method Absorption (OD600); MEDIA CAMHB; plate type 384well; NBS; CORNING #3640; time 18 hr
Escherichia coli = conditions: Concentration 32 ug.mL-1;; ASSAY_TEST Inhibition of Bacterial Growth; detection method Absorption (OD600); MEDIA CAMHB; plate type 384well; NBS; CORNING #3640; time 18 hr

| Compound | Inhibition (Staphylococcus aureus) [%] | Inhibition (Escherichia coli) [%] |
| --- | --- | --- |
| COC(=O)c1sccc1NC(=O)CSc1nc2ccccc2n2c(C)nnc12 | 17.15 | 5.14 |
| COc1cccc(CNC(=O)CSc2nnc3c4cc(-c5ccc(C)cc5)nn4ccn23)c1 | -18.93 | -18.15 |
| CCCCc1ccc(NC(=O)CSc2nc3ccccc3n3c(C(C)C)nnc23)cc1 | -8.95 | -2.74 |
| COc1ccc(NC(=O)Cn2c(=O)c3nnc(C(C)C)n3c3ccccc32)cc1 | 4.5 | -6.7 |
| CCOc1ccc(-n2ccn3c(SCC(=O)c4ccc(C)cc4)nnc3c2=O)cc1 | 16.97 | -1.19 |
| Cc1nnc2c(=O)n(CC(=O)Nc3ccc(Br)cc3)c3ccccc3n12 | -6.47 | 5.5 |
| O=C(NCc1ccccc1)c1ccc2nn(CC(=O)N3CCN(c4ccccc4)CC3)c(=O)n2c1 | 4.31 | -4.36 |
| O=S(=O)(c1ccc2nncn2c1)N(Cc1cc(F)cc(F)c1)c1ccccc1 | 0.37 | -13.22 |
| CCc1nnc2c(S(=O)(=O)N(Cc3cccc(F)c3)c3ccccc3)cccn12 | 7.57 | -5.76 |
| Cc1ccc(NC(=O)CSc2nc3ccccc3n3cnnc23)c(C)c1 | -8.66 | -6.3 |
| CC(=O)Nc1ccc(NC(=O)CSc2nc3ccccc3n3cnnc23)cc1 | -1.2 | 2.28 |
| CCc1cccc(NC(=O)CSc2nnc3c(=O)n(-c4ccccc4)ccn23)c1 | 0.07 | -11.7 |
| O=S(=O)(c1cccn2cnnc12)N(Cc1ccc(F)cc1)c1ccc(F)cc1 | 8.29 | -3.31 |
| CC(C)CCn1c(=O)c2sccc2n2c(=O)n(CC(=O)NC(C)C)nc12 | -2.24 | -10.46 |
| COc1ccccc1-n1ccn2c(SCC(=O)N3CCN(c4ccccc4F)CC3)nnc2c1=O | 13.15 | -2.51 |
| N#Cc1cccc(NC(=O)CSc2nnc3c4cc(-c5ccccc5)nn4ccn23)c1 | 2.79 | -3.47 |
| CCc1ccc(NC(=O)Cn2nc3cc(C)nc(Nc4ccc(C)c(F)c4)n3c2=O)cc1 | -14.67 | -1.11 |

| Compound | Inhibition (Staphylococcus aureus) [%] | Inhibition (Escherichia coli) [%] |
| --- | --- | --- |
| COc1cccc(CN(c2ccc(F)cc2)S(=O)(=O)c2ccc3nnc(C)n3c2)c1 | -1.25 | -6.02 |
| COc1ccccc1-n1ccn2c(=O)n(Cc3ccc(F)cc3Cl)nc2c1=O | 9.6 | -2.36 |
| CCCc1nnc2c(=O)n(CC(=O)Nc3ccc4c(c3)OCCO4)c3ccccc3n12 | 2.35 | -7.37 |
| CCOC(=O)c1ccccc1NC(=O)Cn1nc2c3sc(N4CCCC4)nc3ncn2c1=O | 11.36 | -3.52 |
| O=C(Cn1nc2c3sc(N4CCCC4)nc3ncn2c1=O)Nc1ccc(C(F)(F)F)cc1 | 13.19 | -0.19 |
| Cc1ccc(-c2cc3c4nn(CC(=O)Nc5cccc(Br)c5)c(=O)n4ccn3n2)cc1 | 8.15 | 0.32 |
| N#Cc1ccc(NC(=O)CSc2nnc3c4cc(-c5ccc(F)cc5)nn4ccn23)cc1 | 5.96 | -4.2 |
| CCc1ccc(N(Cc2ccccc2)S(=O)(=O)c2cccn3c(C)nnc23)cc1 | 11.03 | -3.19 |
| COC(=O)c1ccc(CN(c2ccc(C)cc2)S(=O)(=O)c2ccc3nnc(C)n3c2)o1 | 4.75 | -4.99 |
| Cc1ccc(Cl)cc1NC(=O)CSc1nnc2c(=O)n(-c3ccccc3)ccn12 | 7.91 | -1.12 |
| Cc1nnc2ccc(S(=O)(=O)N(Cc3ccccc3Cl)c3cccc(F)c3)cn12 | -1.06 | -5.9 |
| O=C(Cn1nc2c(Oc3ccccc3)nccn2c1=O)Nc1ccc(F)cc1F | 6.01 | -8.04 |
| Cc1cc2nn(CC(=O)Nc3ccc(Cl)cc3)c(=O)n2c(Nc2ccc(F)c(C)c2)n1 | 4.83 | -2.12 |
| Cc1nnc2ccc(S(=O)(=O)N(Cc3ccccc3F)c3ccc(F)cc3)cn12 | -2.33 | -7.33 |
| O=c1n(Cc2nc(-c3ccc(OC(F)(F)F)cc3)no2)nc2ccc(-c3ccccc3)nn12 | -0.65 | -5.47 |
| CCc1nnc2c(S(=O)(=O)N(Cc3ccccc3Cl)c3ccccc3)cccn12 | 0.81 | -6.41 |
